# Assay results: PubChem BioAssay AID2685 (National Center for Advancing Translational Sciences (NCATS), 2010)
# Among all 320,000 compounds or so, about 2,100 (0.66%) were called active. Roughly 53% stayed inconclusive and do not appear here. Calls follow the shape of the dose curve; as a rule, active = well fitted inhibition curve with a large enough effect in the signal ratio, with a control signal flat (not every such curve was filed as active); inconclusive = small, poorly fitted or top-dose-only effect, or effect the other way, or a change in a side signal; inactive = flat fitted curve, though single readings scatter; the % refers to the signal ratio. The full list was thinned out, with actives kept by preference.
# Assay: qHTS Assay for Lipid Storage Modulators in Drosophila S3 Cells;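 as to cell number change: cells counted by Cell Tracker Red CMTPX staining in the red channel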; as to lipid storage change, negative = inhibition: % is scaled to controls: 0 for no effect and ±100 for the full control effect
# Details: BODIPY lipid droplet fluorescence, 18-24 h, cells fed with added oleic acid; cell number change: measured here: cell count max response; series mostly up to 46.1 µM; lipid storage change, negative = inhibition: at the top concentration
# Method in brief: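 Drosophila S3 cells got compounds at several concentrations plus oleic acid (400 uM solution). Laser-scanning cytometry with 488 nm excitation read lipid droplets at 500-530 nm and cells at 575-640 nm. Percent activity was relative to 20 uM Triacsin C.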
# Potency is read from the fitted curve at half-maximal effect.
SMILES,"lipid storage change, negative = inhibition",cell number change,outcome,Potency
COc1ccccc1N=Nc1c(C)[nH]n(-c2ccccc2)c1=O,,0.338%,,14.6 µM (active)
CCCCC(=O)Nc1cccc(-c2nc3ncccc3o2)c1,18.9% (inactive),0.0678%,,
CC(C)CN(CC(C)C)C(=O)COn1nnc2ccc(S(=O)(=O)N3CCOCC3)cc21,4.64% (inactive),3.81%,,
COc1ccccc1NC(=O)C1=C(C)Nc2nnnn2C1c1cc(Br)ccc1OC (stereo unspecified),-8.87% (inactive),1.78%,,
Cc1ccc(C(=O)NCCn2cc(SCC(=O)Nc3cc(C)on3)c3ccccc32)cc1,-4.46% (inactive),,,
CC(c1ccc(O)cc1)(c1ccc(O)cc1)c1ccc(CCBr)cc1,-11.7% (inactive),-16%,,
CCn1cc(C(=O)NCC(OC)OC)c(=O)c2cc(S(=O)(=O)N3CCOCC3)ccc21,11.9% (inactive),,,
O=C(CSCc1ccc(F)cc1)Nc1ccc(F)cc1,0.0604% (inactive),14.6%,,
Cc1ccccc1OC(C)C(=O)N1CCC(Cc2ccccc2)CC1 (stereo unspecified),-2.98% (inactive),12.1%,,
CCCC(=O)Nc1cc(C(=O)O)ccc1Sc1ccccc1,,-3.48%,inactive,
COc1ccc(/C=C(\C#N)C(=O)c2c(C)[nH]c3ccccc23)cc1OC,24.1% (inactive),,,
CCN=C1S/C(=C\c2ccc(Sc3ccc(Cl)cc3)o2)C(=O)N1CC,21.1% (inactive),-1.66%,,
O=S(=O)(NC1=NCCC1)c1ccc(F)cc1,,8.19%,,20.6 µM (active)
C#CCOc1ccc(C2C3=C(CC(C)(C)CC3=O)N(CC(=O)O)C3=C2C(=O)CC(C)(C)C3)cc1,-19.8% (inactive),-0.525%,,
CC1=NN(C(N)=S)C(=O)C1N=Nc1ccc(S(N)(=O)=O)cc1 (stereo unspecified),-1.77% (inactive),3.52%,,
CC(=O)c1c(C)n(CC(=O)NCc2ccc3c(c2)OCO3)c2ccccc12,,,inactive,
CCOc1ccccc1C(=O)Nc1ccc2nc3n(c(=O)c2c1)CCCCC3,,-27.2%,,1.64 µM (active)
COc1ccc(/C(C)=N/NC(=O)CNC(=O)c2cccnc2)cc1,7.97% (inactive),7.78%,,
CCN(CC)C(=O)C1CCCN(C(=O)c2oc3ccc(C)cc3c2C)C1 (stereo unspecified),2.31% (inactive),15.6%,,
COc1ccc(C(=O)NCCCCCC(=O)O)cc1OC,,-16%,,9.2 µM (active)
CC1Cc2ccccc2N1C(=O)CSc1nnc2c(n1)[nH]c1ccccc12 (stereo unspecified),9.27% (inactive),3.16%,,
CCO[C@@H]1OC(C(=O)N2CCN(Cc3ccc4c(c3)OCO4)CC2)=C[C@H](c2ccc3c(c2)OCO3)[C@H]1CCCO,,,inactive,
CCn1c(=O)c(=O)[nH]c2c(=O)oc3ccc(S(=O)(=O)Nc4ccccc4)cc3c21,,-26.4%,,13 µM (active)
COc1ccccc1C(=O)N1CCN(Cc2nc(CC3CC3)no2)CC1,-0.676% (inactive),10.8%,,
O=C(NC1(N2CCOCC2)CC1)c1ccc(Cl)cc1,6.65% (inactive),10.5%,,

SMILES,"lipid storage change, negative = inhibition",cell number change,outcome,Potency
COc1ccc(NC(=O)C2CCN(S(C)(=O)=O)CC2)cc1OC,16.9% (inactive),11.1%,,
CC(C)c1onc(C(=O)N2CCOCC2)c1[N+](=O)[O-],2.21% (inactive),-0.564%,,
COc1ccc(N(CC(=O)NCc2ccccc2OC)S(=O)(=O)c2ccccc2)cc1,,10.9%,,8.2 µM (active)
CCN(CC)c1nc2n(c(=O)n1)CCN2CC,,14.9%,,5.17 µM (active)
COCC(C)NC(=O)CCc1nnc(C2(c3ccc(Cl)cc3)CCC2)o1 (stereo unspecified),-11.8% (inactive),7.22%,,
CCSc1nc2c(c(=O)[nH]c(=O)n2C)n1CC(O)COc1ccccc1 (stereo unspecified),,,inactive,
COc1ccc(C)cc1NC(=O)C1CCC(CNc2c(N3CCOCC3)c(=O)c2=O)CC1 (stereo unspecified),9.49% (inactive),18.9%,,
CC(SCc1ccccc1)C(=O)Nc1ccccc1-c1ccccc1 (stereo unspecified),-6.56% (inactive),8.62%,,
CCOC(=O)N1CCN(C(=O)CCc2cc(OC)c(OC)c(OC)c2)CC1,19.9% (inactive),18.4%,,
C=CCOc1ccc(-c2nc3c(c(=O)[nH]c(=O)n3Cc3ccccc3)n2CCCOC)cc1,-1% (inactive),4.84%,,
COc1ccc(NC(=O)COC(=O)C2CCC2)cc1Cl,6.28% (inactive),12.2%,,
Cc1ccc(S(=O)(=O)N/N=c2\oc3ccccc3cc2C(=O)Nc2cccc(C)c2)cc1,19.4% (inactive),-24.3%,,
O=C(NCC1OCCCN1S(=O)(=O)c1cc(F)ccc1F)C(=O)NC1CCCCCC1 (stereo unspecified),,3.2%,,4.61 µM (active)
CCOC(=O)Cc1csc(NC(=S)NC(=O)c2cc(OC)c(OC)c(OC)c2)n1,-6.87% (inactive),-1.2%,,
Cc1cccc(N2CCN(C(=O)CCCCCn3c(=S)[nH]c4ccc(N5CCOCC5)cc4c3=O)CC2)c1C,,1.42%,,20.6 µM (active)
O=C(COc1ccccc1Br)N1CCNC1=O,,-13%,inactive,
O=C(Nc1ccc(F)cc1)c1csc(Cc2ccccc2)n1,14.8% (inactive),,,
N#Cc1nc(COc2ccc(Cl)cc2)oc1N1CCCC1,,-31%,,23.1 µM (active)
Cc1ccc(C(=O)N/C(=C\c2cccs2)C(=O)NCc2cccnc2)cc1,15.8% (inactive),10.4%,,
Cc1cc(O)cc2c1C(c1ccc(F)cc1)CC1(CC(C)(C)NC(=S)N1)O2 (stereo unspecified),,11.1%,inactive,
Oc1[nH]c2ccccc2c1N=Nc1c(F)c(F)c(C(F)(F)F)c(F)c1F,-3.87% (inactive),14.6%,,
Cc1ccc(S(=O)(=O)N2CCN(C(=O)COC(=O)Cc3ccc(F)cc3)CC2)c(C)c1,3.61% (inactive),-6.09%,,
COc1ccc(C(=O)c2sc(Nc3ccccc3)c(C(=O)Nc3ccc(OC)c(OC)c3)c2N)cc1,9.9% (inactive),-20%,,
COc1ccc(C2CC(c3ccccc3)=NN2C(=O)COC(=O)c2cccnc2)cc1 (stereo unspecified),,-20.7%,inactive,
